Our source for the composite z-score and z-score values is PubChem BioAssay.

Molecules are shown by their SMILES.

The test system of assay [1] is Human papillomavirus type 1a protein E7 (residues 44-93). Kind of assay: small molecules binding HPV E7 44-93 – biochemical, small-molecule microarray, residues 44-93, 635 nm fluorescence, primary screen (AID 1108).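 Note: E7 fragment applied at 1 µg/mL in TBST for 1 h at 4 C; score combines spot fluorescence with its signal to noise ratio.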 Conditions: fluorescence 635 nm, higher = more signal.
The nature of assay [2]: hepatitis C replication reporter changes, two-sided – Huh7 cells, luciferase reporter, HCV replication inhibitor project, primary screen (AID 1109).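 Note: huh7 hepatoma cells harbouring a luciferase neomycin HCV replicon reporter; luciferase luminescence as measure of HCV replicon replication; test concentration not given here.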 Conditions: Huh7 HCV replicon luciferase reporter, 48 h; higher = more signal. On the technique in general: In a reporter assay the amount or activity of a reporter protein is the signal.
Assay [3] deals with Left-right determination factor 2 (Homo sapiens) (UniProt O00292). Kind of assay: small molecules binding LEFTY2 protein – biochemical, small-molecule microarray, 635 nm fluorescence scan, primary screen (AID 1110). The settings on record: higher = more signal.
Assay [4] deals with Calmodulin-1 (Homo sapiens) (UniProt P0DP23). In words: small molecules binding calmodulin-1 with EGTA – biochemical, small-molecule microarray, Cy5-labelled CALM1, profiling panel (AID 1111).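 Note: labelled calmodulin applied in Tris saline Tween buffer holding calcium plus EGTA and DTT.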 Conditions: Cy5-CALM1 binding fluorescence, higher = more signal.
For assay [5] the target is unchanged. Kind of assay: small molecules binding Ca-loaded calmodulin-1 – biochemical, small-molecule microarray, Cy5-labelled CALM1, plus calcium, artefact control for SMM control-protein annotation, profiling panel (AID 1112).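 Note: score merges spot fluorescence with signal to noise from triplicate slides.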 Conditions: Cy5-CALM1 binding fluorescence, higher = more signal.
The nature of assay [6]: probe aWnt5a binding to arrayed compounds – biochemical, biotinylated probe, 635/667 nm fluorescence, primary screen (AID 1113).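 Note: score merges 667 nm fluorescence intensity with signal-to-noise per printed feature.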 The settings on record: small-molecule microarray, higher = more signal.
Assay [7] can be described thus: probe aShh binding to arrayed compounds – biochemical, biotinylated probe, 635/667 nm fluorescence, primary screen (AID 1114).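 Note: probe is biotin-labelled aShh protein from a stem cell growth factor screen; measures binding of labelled protein to compounds printed on the slide; score merges feature fluorescence at 667 nm with signal-to-noise.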 The settings on record: small-molecule microarray, higher = more signal.
Assay [8] can be described thus: probe aNog binding to arrayed compounds – biochemical, biotinylated probe, 635/667 nm fluorescence, primary screen (AID 1115).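 Note: probe is biotinylated aNog protein used at 0.15 µg/mL for 1 h at 4 C; z-score combines 667 nm fluorescence of each spot with its signal to noise.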 Conditions: small-molecule microarray, higher = more signal.
For assay [9], the target named is Torsin-1A-interacting protein 1 (Homo sapiens) (UniProt Q5JTV8). In words: compound microarray binding of lysate hLAP1 – cell lysate, small-molecule microarray, COS7 lysate, 635/667 nm fluorescence, primary screen (AID 1116). The settings on record: 635 nm fluorescence, higher = more signal.
In assay [10] the target is Alpha-bungarotoxin (Bungarus multicinctus) (UniProt P60615). Kind of assay: compounds binding labelled alpha-BTX control protein – biochemical, small-molecule microarray, Alexa647 label, 635/667 nm fluorescence, artefact control for SMM control protein annotation, profiling panel (AID 1117). Conditions: alpha-BTX-A647 binding fluorescence, higher = more signal.
Chain of Alpha-bungarotoxin (Bungarus multicinctus) (P60615 whole entry, looked up): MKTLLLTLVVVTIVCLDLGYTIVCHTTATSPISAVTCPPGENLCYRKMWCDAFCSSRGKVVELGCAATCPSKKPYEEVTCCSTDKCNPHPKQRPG

Chain of Left-right determination factor 2 (Homo sapiens) (O00292 whole entry, looked up): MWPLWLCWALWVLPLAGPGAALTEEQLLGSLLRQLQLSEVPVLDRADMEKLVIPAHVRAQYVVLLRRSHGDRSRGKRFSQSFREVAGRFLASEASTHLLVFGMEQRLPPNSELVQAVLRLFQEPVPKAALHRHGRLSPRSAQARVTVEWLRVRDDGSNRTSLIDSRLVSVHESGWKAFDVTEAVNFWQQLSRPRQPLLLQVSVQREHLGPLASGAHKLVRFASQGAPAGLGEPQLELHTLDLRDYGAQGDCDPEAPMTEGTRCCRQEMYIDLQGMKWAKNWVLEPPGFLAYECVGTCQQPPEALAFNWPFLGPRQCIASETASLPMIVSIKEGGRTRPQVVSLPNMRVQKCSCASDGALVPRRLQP
Chain of Torsin-1A-interacting protein 1 (Homo sapiens) (Q5JTV8 whole entry, looked up): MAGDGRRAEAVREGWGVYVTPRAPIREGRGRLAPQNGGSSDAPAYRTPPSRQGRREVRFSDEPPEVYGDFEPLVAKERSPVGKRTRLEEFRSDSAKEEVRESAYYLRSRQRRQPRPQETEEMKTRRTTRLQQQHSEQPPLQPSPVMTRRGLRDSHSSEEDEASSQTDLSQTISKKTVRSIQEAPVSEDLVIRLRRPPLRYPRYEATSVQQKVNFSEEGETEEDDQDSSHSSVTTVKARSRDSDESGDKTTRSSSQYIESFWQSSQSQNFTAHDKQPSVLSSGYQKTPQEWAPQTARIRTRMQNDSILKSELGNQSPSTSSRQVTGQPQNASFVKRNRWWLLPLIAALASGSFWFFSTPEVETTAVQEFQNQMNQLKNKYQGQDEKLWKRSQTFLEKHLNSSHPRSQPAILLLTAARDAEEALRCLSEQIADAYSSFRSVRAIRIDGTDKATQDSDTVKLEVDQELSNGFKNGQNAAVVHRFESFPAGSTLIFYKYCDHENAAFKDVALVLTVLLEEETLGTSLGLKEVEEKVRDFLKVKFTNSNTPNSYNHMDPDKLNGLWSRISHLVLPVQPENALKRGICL

For the compound `[N-]=[N+]=Nc1ccccc1C[C@]1(C(N)=O)N=C(c2ccc(OCCCO)cc2)O[C@H]1c1ccccc1N=[N+]=[N-]`, the composite z-score in assay [1] is 1.38; in [3] it was -0.0114; in assay [4] it was 1.55; in assay [5], 0.873; in assay [6], 0.0799; in [7] it was 0.162. For the same compound, the composite z-score in assay [8] came to 1.03; in assay [9] it was 0.776; in assay [10], 0.702. The compound further came in with a z-score in assay [2] of -2.55.

`CCCC[C@@H](O)C1=C(COc2ccccc2)C[C@H]2C(=O)N(C)C(=O)[C@H]2[C@H]1CO`: the composite z-score in assay [1] is -1.05; in [3], -0.164; in [4], -0.756; in assay [5] it was -0.527; in [6] it was -0.195; in assay [7], -0.2. Besides, the results for the composite z-score in assay [8], in assay [9] and in assay [10] were -0.519, -1 and -0.149, respectively. The same compound registered a z-score in assay [2] of -0.408.

Regarding `CC(C)C(=C=CC[C@H](O)c1ccc(OCCO)cc1)C[C@H](O)c1ccccn1`, the composite z-score in assay [1] was 1.22; in assay [3] it was -0.0676; in [4] it was 0.0123; in assay [5], -0.0896; in assay [6], -0.1; in assay [7], -0.0769. The composite z-score in [8] was -0.132; in assay [9], 0.859; in [10], 1.6. Also, the z-score in assay [2] was -0.789.

Consider `[N-]=[N+]=Nc1ccccc1C[C@]1(C(=O)N2CCOCC2)N=C(c2ccc(OCCCO)cc2)O[C@H]1c1ccccc1`, for which the composite z-score in assay [1] is 1.04; in [3], 0.444; in assay [4], 1.17; in [5], 0.173; in assay [6], 0.104; in assay [7], -0.153. Also, the composite z-score in assay [8] came out at 0.347; in [9] it was 1.18; in assay [10], 1.31. Moreover, the z-score in [2] is -1.81.

As for `Cc1ccc(S[C@]2(C(=O)NCC(F)(F)F)CC(=O)N(Cc3ccccc3)[C@@H]2c2ccc(CO)cc2I)cc1`, the composite z-score in [1] was 0.503; in assay [3], -0.842; in assay [4], -0.0153; in assay [5] it was 0.517; in assay [6], -0.0203; in assay [7], -0.0362. In addition, the results for the composite z-score in assay [8], in assay [9] and in [10] were 0.358, 0.349 and 1.36, respectively. Also, the z-score in assay [2] is -2.48.

`CCCCC(O)C1C=CC2C(=O)N(c3ccccc3)C(=O)C2N1Nc1ccc(C(C)C)cc1` (stereo not given): the composite z-score in assay [1] came to 1.41; in assay [3], 0.154; in assay [4], 1.25; in assay [5], 0.304; in assay [6] it was 0.0974; in assay [7] it was 0.0875. For the same compound, the composite z-score was -0.503 in [8], -0.236 in [9] and 1.06 in assay [10]. This compound showed a z-score in assay [2] of 0.318.

As to `COc1cc2c(cc1OC)CN(C(=O)[C@@H]1[C@H]3C(=O)O[C@H](c4ccccc4)[C@H](c4ccccc4)N3[C@H](c3ccc(OCCO)cc3)[C@@]13C(=O)Nc1ccc(C#CC4(O)CCCCCC4)cc13)CC2`, the composite z-score in [1] is 1.34; in assay [3], 0.866; in assay [4] it was 1.52; in assay [5], -0.225; in assay [6] it was 0.0596; in [7], 0.0985. Besides, the composite z-score was -0.111 in assay [8], 1.37 in [9] and 1.69 in [10]. This compound also displayed a z-score in [2] of -1.34.

As to `O=C1O[C@@H](c2ccccc2)[C@@H](c2ccccc2)N2[C@@H](c3ccccc3OCCO)[C@]3(C(=O)Nc4ccc(C#CCCO)cc43)[C@@H](C(=O)N3CCCCCCC3)[C@H]12`, the composite z-score came to 1.51 in assay [1]; 1.82 in assay [3]; 3.18 in assay [4]; 1.89 in [5]; 1.64 in assay [6]; 3.42 in assay [7]. Moreover, the composite z-score was found to be 3.79 in [8], 5.67 in assay [9] and 4.61 in [10]. The z-score in [2] is -1.74.

As for `COc1ccc([Si](C)(C)[C@@H]2[C@@H](CCn3cc([C@H](O)c4ccccc4)nn3)O[C@]3(C(=O)N(Cc4ccc(N5CCC5=O)cc4)c4ccccc43)[C@H]2C)cc1`, the composite z-score in assay [1] is -0.222; in assay [3] it was -0.309; in [4], -0.185; in assay [5], -0.0351; in [6], -0.217; in [7] it was -0.191. Moreover, the composite z-score was 0.318 in [8], 0.0139 in assay [9] and -0.0352 in [10]. Moreover, the z-score in assay [2] was -2.06.

On to `C=CCN1Cc2ccccc2[C@H]2OC(c3ccc(OCCCO)cc3)=N[C@@]2(CC=C)C1=O`, for which the composite z-score in [1] is 1.46; in [3] it was 0.725; in [4] it was 3.19; in [5] it was 1.43; in [6] it was -0.0478; in assay [7], 0.14. In addition, the composite z-score in [8] is -0.44; in [9] it was -0.0689; in assay [10], 1.36. In assay [2], this compound returned a z-score of -1.74.

Consider `C[C@H]1NC(=O)[C@@]23C(=O)N[C@@H](Cc4ccccc4)C2[C@H](C)[C@@]2(C)O[C@H]2C3/C=C/C/C=C\CNC(=O)[C@H](Cc2ccccc2)NC1=O` (stereo not given in full), for which the composite z-score in [1] is 0.395; in [3], 0.154; in assay [4] it was 0.15; in assay [5], -0.849; in [6], -0.0445; in assay [7], -0.0533. Besides, the composite z-score is -0.196 in assay [8], -0.285 in assay [9] and 0.107 in assay [10]. The z-score in [2] is -1.02.

Take `C[N+](C)(C)CCCC[C@@H]1NC(=O)[C@H]2C[C@@H](C(=O)NCCCCCCN)[C@@H](c3ccc(O)cc3)N2C1=O`: the composite z-score in assay [1] came to 1.17; in [3], 0.0608; in assay [4], 0.756; in [5] it was 0.342; in [6] it was 0.127; in assay [7] it was 0.541. Further, the composite z-score in assay [8] was 0.0561; in assay [9], 0.567; in assay [10], 0.925. For the same compound, the z-score in assay [2] is -0.481.

Turning to `CCCNC(=O)[C@@]1(c2ccc([N+](=O)[O-])cc2)CC(=O)N(C2CCCCC2)[C@@H]1c1ccc(CO)cc1`, the composite z-score in [1] was 1.5; in assay [3], 0.357; in [4], 0.653; in assay [5], -0.0681; in assay [6], -0.0285; in assay [7] it was 0.446. The composite z-score in assay [8] was -0.0216; in assay [9] it was 1.2; in assay [10] it was 0.764. Further, the z-score in assay [2] was -0.887.

In the case of `C=CCN1C(=O)[C@@]2(O[C@@H](CCn3cc([C@H](O)c4ccccc4)nn3)[C@H]([Si](C)(C)c3ccc(OC)cc3)[C@H]2C)c2cc(N3CCC3=O)ccc21`, the composite z-score in assay [1] was 0.627; in assay [3], 0.225; in assay [4] it was 0.249; in assay [5] it was 0.294; in assay [6], -0.15; in assay [7] it was -0.138. For the same compound, the composite z-score in assay [8] is 0.15; in assay [9], 0.116; in assay [10], 0.359. In assay [2], this compound returned a z-score of -3.39.

As for `O=C1C[C@@](C(=O)NCCN2CCOCC2)(c2ccc([N+](=O)[O-])cc2)[C@@H](c2ccc(CO)cc2I)N1C1CCCCC1`, the composite z-score is 1.18 in [1]; 0.369 in assay [3]; -0.413 in assay [4]; -0.173 in assay [5]; -0.0445 in [6]; 0.0611 in [7]. Moreover, the values for the composite z-score in [8], in assay [9] and in assay [10] were 0.079, 0.646 and 1.43, respectively. In addition, the z-score in assay [2] was -2.66.

Take `O=C1O[C@@H](c2ccccc2)[C@@H](c2ccccc2)N2[C@@H](c3ccc(O)cc3)[C@]3(C(=O)Nc4ccc(C#CC5=CCCCC5)cc43)[C@@H](C(=O)NC[C@H](O)c3ccccc3)[C@H]12`: the composite z-score in assay [1] was 1.4; in [3], 0.915; in assay [4], 1.11; in [5], 0.293; in assay [6], 0.0964; in assay [7], -0.0769. The figures for the composite z-score in [8], in assay [9] and in [10] were 0.654, 1.52 and 0.774, respectively. In assay [2], this compound registered a z-score of -1.31.

As for `COc1ccc(CN(C2=CC[C@@]3(C(N)=O)C(=O)C(Cl)=C(Cl)C(=O)[C@@]3(C#N)C2)S(=O)(=O)c2ccc(Br)cc2)cc1`, the composite z-score is 0.731 in assay [1]; -0.885 in assay [3]; 1.1 in assay [4]; 0.391 in assay [5]; -0.11 in [6]; -0.0769 in assay [7]. Besides, the composite z-score in assay [8] is 0.784; in assay [9], 1.02; in [10], -0.181. Besides, in assay [2], the z-score is -1.56.

For the compound `O=C1c2ccccc2[C@](Cc2ccccc2I)(C(=O)NCC(F)(F)F)[C@H](c2ccc(CO)cc2)N1C1CCCCC1`, the composite z-score was 1.27 in [1]; 0.133 in [3]; 1.53 in assay [4]; 0.486 in [5]; -0.0405 in assay [6]; 0.0611 in [7]. Further, the composite z-score in assay [8] is 0.128; in assay [9], -0.229; in [10], 1.51. In addition, in assay [2], the z-score is -1.21.

Take `CC1CC/C=C\[C@H]2OC34C=CCN(c5ccc(Cl)cc5)C(=O)[C@H]3N(CCCCCO)C(=O)[C@]4(C)C2C(=O)O1` (stereo not given in full): the composite z-score in [1] is -0.826; in [3], -2.19; in assay [4], -0.471; in assay [5], 0.432; in assay [6], -0.247; in [7], -0.0626. The composite z-score in assay [8] was -0.163; in [9], -0.614; in assay [10] it was -1.16. The z-score in [2] turned out to be 0.315.

As to `OCCCC1=CC(c2ccc(CN3CCCC3)cc2)N(Cc2sc3ccccc3c2Cl)CC1` (stereo not given), the composite z-score in assay [1] is 1.32; in assay [3] it was 0.758; in assay [4] it was 0.325; in assay [5] it was -0.585; in assay [6], -0.113; in assay [7], 0.0899. Moreover, the results for the composite z-score in [8], in assay [9] and in [10] were 0.507, -0.0337 and 0.827, respectively. Also, the z-score in [2] was -4.17.
